The results in this text go back to PubChem BioAssay.

The source made the active and inactive calls. Unless noted, no rule for the calls is given here.

Assay [1] is described as follows: HepG2 liver cancer cell viability effects, profiling panel, resazurin fluorescence, 24 h, PK04 Diversity Set (AID 1172). Also: test concentration not given here. As to conditions: higher = more signal. (Resazurin is reduced to fluorescent resorufin, in cell work by metabolically active cells.)
Assay [2] is described as follows: basal S. cerevisiae growth modulation, no modifier, primary screen, OD600, strain BY4716, 24 h, basal condition (AID 1173). As to conditions: OD600, 24 h, higher = more signal, called active from +8 up or from −8 down.
Assay [3] in a line: MM1S myeloma cell viability, profiling panel, resazurin fluorescence, basal, 24 h, PK04 Diversity Set (AID 1174). Also: test concentration not given here. As to conditions: higher = more signal, called active from +8 up or from −8 down.
Assay [4] deals with Dihydroorotate dehydrogenase (quinone), mitochondrial (Plasmodium falciparum (isolate 3D7)) (UniProt Q08210). In words: PfDHODH enzyme inhibitors, primary screen, biochemical, C-terminal His tag, absorbance 600 nm (AID 1175).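 Also: recombinant parasite enzyme with a five histidine tag at its C terminus; test concentration not given here.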 As to conditions: DCIP absorbance 600 nm, higher = more signal, called active from +8 up or from −8 down.
Assay [5] is described as follows: P. aeruginosa biofilm formation inhibitors, primary screen, strain PAO1, LB-PBS medium, absorbance 600 nm (AID 1176). Also: test concentration not given here. As to conditions: P. aeruginosa PAO1 growth/biofilm, A600, 12 h; higher = more signal.
Assay [6] is described as follows: S. cerevisiae RM11-1a growth modifiers, primary screen, strain RM11-1a, OD600, basal, 24 h (AID 1177).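 Also: cultures grown under basal conditions with no added stressor; test concentration not given here.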 As to conditions: OD600, 24 h, higher = more signal, called active from +8 up or from −8 down.
Assay [7] can be described thus: E. coli acrAB mutant growth effects, primary screen, E. coli filamentation inducers, strain DRC39, OD650, 24 h (AID 1178).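 Also: growth measured as culture turbidity by optical density at 650 nm; test concentration not given here.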 As to conditions: higher = more signal, called active from +8 up or from −8 down.
A short description of assay [8]: E. coli acrAB mutant growth effects, primary screen, E. coli filamentation inducers, strain DRC39, OD650, 48 h (AID 1179).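 Also: screen aims at cell division blockers that make cells filament.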 As to conditions: E. coli DRC39 delta-acrAB growth, higher = more signal, called active from +8 up or from −8 down.
Assay [9] can be described thus: RPMI8226 myeloma cell viability, profiling panel, resazurin fluorescence, basal, 24 h, PK04 Diversity Set (AID 1180).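 Also: RPMI8826 multiple myeloma cell line at 5000 cells per well; test concentration not given here.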 As to conditions: higher = more signal.
The target in assay [10] is E3 ubiquitin-protein ligase XIAP (Homo sapiens) (UniProt P98170). The assay can be described thus: XIAP binders, primary screen, biophysical, small-molecule microarray, fluorescence 635 nm (AID 1181).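 Also: score merges 667 nm emission and signal to noise over triplicate slides.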 As to conditions: small-molecule microarray binding, higher = more signal.
Sequence of E3 ubiquitin-protein ligase XIAP (Homo sapiens) (P98170 whole entry, looked up): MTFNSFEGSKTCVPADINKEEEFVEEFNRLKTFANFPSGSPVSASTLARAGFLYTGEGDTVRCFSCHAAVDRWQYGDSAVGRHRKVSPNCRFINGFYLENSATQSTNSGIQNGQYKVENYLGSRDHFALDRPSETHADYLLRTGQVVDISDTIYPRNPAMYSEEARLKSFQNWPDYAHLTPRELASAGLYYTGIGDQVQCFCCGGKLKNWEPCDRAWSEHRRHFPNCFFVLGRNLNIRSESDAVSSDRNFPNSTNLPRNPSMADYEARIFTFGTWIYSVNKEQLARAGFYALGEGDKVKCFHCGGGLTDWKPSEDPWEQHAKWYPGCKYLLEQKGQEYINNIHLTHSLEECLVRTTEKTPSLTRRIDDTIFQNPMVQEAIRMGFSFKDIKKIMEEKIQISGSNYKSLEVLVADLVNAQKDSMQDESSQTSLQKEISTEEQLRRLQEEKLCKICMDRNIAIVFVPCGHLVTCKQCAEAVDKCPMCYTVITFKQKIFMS

Sequence of Dihydroorotate dehydrogenase (quinone), mitochondrial (Plasmodium falciparum (isolate 3D7)) (Q08210 whole entry, looked up): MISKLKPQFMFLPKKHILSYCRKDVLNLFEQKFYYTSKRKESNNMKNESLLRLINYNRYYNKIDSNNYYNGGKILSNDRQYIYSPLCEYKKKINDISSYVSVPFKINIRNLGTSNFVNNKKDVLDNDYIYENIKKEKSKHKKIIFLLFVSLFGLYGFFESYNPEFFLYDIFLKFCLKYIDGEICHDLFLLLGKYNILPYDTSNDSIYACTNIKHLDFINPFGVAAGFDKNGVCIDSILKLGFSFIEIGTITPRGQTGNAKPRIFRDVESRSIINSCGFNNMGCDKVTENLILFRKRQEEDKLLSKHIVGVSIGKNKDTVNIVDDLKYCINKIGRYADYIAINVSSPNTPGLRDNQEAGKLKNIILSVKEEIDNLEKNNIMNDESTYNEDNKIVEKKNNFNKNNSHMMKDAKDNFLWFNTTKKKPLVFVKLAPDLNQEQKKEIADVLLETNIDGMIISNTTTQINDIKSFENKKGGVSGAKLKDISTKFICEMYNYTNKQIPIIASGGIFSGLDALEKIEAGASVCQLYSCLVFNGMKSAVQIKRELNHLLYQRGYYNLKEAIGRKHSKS

On to `C=CCC(OC(C)=O)[C@@H]1[C@@H](N(Cc2cc3ccccc3o2)C(=O)c2ccc(C)cc2)c2cc(OCCCO)ccc2N1C(=O)c1ccc(-c2ccccc2)cc1` (stereo not given in full), for which the z-score in [1] was 0.419; in [2], -2.68 (inactive); in [3], -0.0884 (inactive); in assay [5], 0.444 (inactive); in assay [6] it was -3.8 (inactive); in [7] it was 1.15 (inactive). Moreover, the z-score is 1.35 (inactive) in assay [8] and 1.07 in [9]. Besides, the figures for the composite z-score in assay [4] and in assay [10] were -3 (inactive) and 2.75, respectively.

Regarding `C=CCC(OC(C)=O)[C@@H]1[C@@H](N(Cc2ccc(-c3cccc(C(F)(F)F)c3)o2)C(=O)Cc2ccc(OC)cc2)c2cc(OCCCO)ccc2N1C(=O)Cc1ccc(OC)cc1` (stereo not given in full), the z-score in assay [1] was -0.0596; in [2], -1.2 (inactive); in [3], 1.08 (inactive); in assay [5] it was 0.125 (inactive); in assay [6], -1.08 (inactive); in assay [7], 1.49 (inactive). The results for the z-score in [8] and in assay [9] were 0.814 (inactive) and 0.695, respectively. The composite z-score in assay [4] was -1.49 (inactive); in [10] it was -0.0879.

For the compound `CO[C@H]1O[C@H](CO)[C@@H](OC(=O)Nc2ccccc2-c2ccccc2)[C@H](OC(=O)Nc2ccccc2-c2ccccc2)[C@H]1OC(=O)Nc1ccccc1-c1ccccc1`, the z-score in assay [1] is -1.04; in [2] it was 1.95 (inactive); in assay [3] it was -1.6 (inactive); in [5], 1.45 (inactive); in [6], 4.43 (inactive); in [7] it was 0.494 (inactive). Further, the z-score is -0.0039 (inactive) in assay [8] and -1.6 in assay [9]. Also, the composite z-score in [4] is -0.236 (inactive); in [10], 1.26.

With `[N-]=[N+]=NCc1ccccc1C[C@@]1(C(=O)NCc2ccccc2)N=C(c2ccc(OCCCO)cc2)O[C@@H]1c1ccccc1CN=[N+]=[N-]`, the z-score in [1] was -0.594; in assay [2], 0.548 (inactive); in [3], -0.709 (inactive); in assay [5] it was 1.74 (inactive); in assay [6], 1.28 (inactive); in [7], 0.561 (inactive). The values for the z-score in [8] and in [9] were 0.678 (inactive) and -0.538, respectively. The composite z-score in assay [4] is -0.067 (inactive); in [10], -0.174.

`CCN(CC)c1ccc(N2CC=CC34O[C@@H]5C=CCCOC(=O)C5[C@H]3C(=O)N(CCCO)[C@@H]4C2=O)cc1` (stereo not given in full): the z-score was -0.704 in assay [1]; -1.25 (inactive) in assay [2]; 0.61 (inactive) in assay [3]; 0.525 (inactive) in assay [5]; -0.294 (inactive) in assay [6]; 1.21 (inactive) in [7]. The z-score is 0.764 (inactive) in assay [8] and 0.237 in assay [9]. Moreover, the composite z-score in assay [4] was -0.429 (inactive); in assay [10], -0.516.

`C=C[C@H](OC)[C@@H](OC(=O)Nc1ccc(SC)cc1)c1ccc(OCCO)cc1`: the z-score was -0.237 in assay [1]; -1.95 (inactive) in [2]; -0.895 (inactive) in [3]; 0.662 (inactive) in [5]; 0.39 (inactive) in assay [6]; 0.0364 (inactive) in assay [7]. For the same compound, the values for the z-score in assay [8] and in assay [9] were 0.0255 (inactive) and -0.204, respectively. The composite z-score in assay [4] is -1.02 (inactive); in [10], -0.0559.

With `O=C1OCCC=C[C@H]2OC34C=CCN(CCN5CCOCC5)C(=O)[C@H]3N(CCO)C(=O)[C@@H]4C12` (stereo not given in full), the z-score in [1] is -0.0535; in assay [2], -0.663 (inactive); in assay [3] it was -1.45 (inactive); in [5], 0.0962 (inactive); in assay [6], -0.249 (inactive); in [7], -1.14 (inactive). Besides, the z-score in assay [8] is -0.99 (inactive); in assay [9] it was -0.6. For the same compound, the composite z-score was -1.85 (inactive) in assay [4] and 0.0264 in assay [10].

With `CCN(CC)c1ccc(N2CC=CC34O[C@@H]5/C=C\CCCOC(=O)C5[C@H]3C(=O)N(CCCO)[C@@H]4C2=O)cc1` (stereo not given in full), the z-score in assay [1] is 0.434; in assay [2], 0.993 (inactive); in assay [3] it was 0.481 (inactive); in [5] it was 0.053 (inactive); in [6] it was -0.767 (inactive); in assay [7], -0.438 (inactive). In addition, the z-score in assay [8] was -0.322 (inactive); in assay [9] it was 0.566. In addition, the composite z-score is -0.423 (inactive) in [4] and 0.559 in assay [10].

For the compound `C=CC[C@@]1(C(=O)NCc2ccccc2)N=C(c2ccc(OCCCO)cc2)O[C@@H]1c1ccccc1CN=[N+]=[N-]`, the z-score in assay [1] is -0.46; in assay [2], 1.36 (inactive); in assay [3], -1.89 (inactive); in assay [5], 1.1 (inactive); in [6], 2.33 (inactive); in [7] it was 0.537 (inactive). For the same compound, the z-score was -0.793 (inactive) in assay [8] and -1.45 in assay [9]. Also, the composite z-score in [4] is 1.63 (inactive); in assay [10], 0.404.

For the compound `CC(=O)NCCCC[C@@H]1NC(=O)[C@@H]2C[C@H](C(=O)NCc3ccc(F)cc3)[C@H](c3ccc(O)cc3)N2C1=O`, the z-score in [1] was -0.0579; in [2], -0.462 (inactive); in assay [3] it was -0.276 (inactive); in assay [5] it was -0.226 (inactive); in assay [6], -0.985 (inactive); in assay [7], 0.304 (inactive). For the same compound, the results for the z-score in assay [8] and in assay [9] were -0.598 (inactive) and 0.473, respectively. The composite z-score was -1.13 (inactive) in [4] and 0.105 in assay [10].
